Reference: PubChem BioAssay (EPA / NIEHS)
The source made the active and inactive calls. The calls were made as follows: active = hit-call score of the fitted dose curve at least 0.9, where 1 is the maximum; inactive = score below 0.9.

biological target: Estrogen receptor (Homo sapiens) (UniProt P03372); assay: CCTE_Deisenroth_AIME_384WELL_LUC_Shift: CCTE's 384-well Estrogen Receptor Transactivation Assay with AIME metabolic competence data shift (ERTA luciferase; difference in metabolism positive and negative), Deisenroth Lab (AID 2284041);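 also: shift is response with S9 minus without S9 so positive means metabolism raised ER signal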
Procedure: CCTE_Deisenroth_AIME_384WELL (AIME metabolism assay) is a cell-based, single-readout assay that uses VM7Luc4E2, a human mammary gland/breast cell line, with measurements taken at 24 hour after chemical dosing in a 384-well plate.CCTE_Deisenroth_AIME_384WELL_LUC_Shift is one of two analysis components calculated from the CCTE_Deisenroth_AIME_384WELL assay. […] AIME is optimized to impart phase I hepatic metabolism using phenobarbital/beta-naphthoflavone induced hepatic S9 from male Sprague Dawley rats. Parent chemicals are incubated for 2 hours in the AIME assay prior to transfer to the VM7Luc ERTA assay plate. […] The metabolic curve shift response is defined as the pairwise difference between the positive (AEID 2488) and negative (AEID 2490) normalized response values at each concentration for a given chemical across replicate experiments. The pairwise differences form the basis for a concentration-response curve. Standard curve fit analysis identfiied chemicals where the calculated shift was greater than the shift-derived baseline cutoff. A positive hit designation in this endpoint indicates a significant shift trend in the positive direction for bioactivation.
The AIME procedure consists of a preparative "pre-stamping" step using a barium chloride/poly-L-lysine (PLL) solution followed by "stamping" the lid in alginate-hepatic S9 (metabolism positive) or alginate-water (metabolism negative) to form microspheres. Once stamping is completed, the AIME lids are placed in duplicate microplates (metabolism positive or negative) containing chemical solutions and incubated for two hours to facilitate metabolic reactions. The conditioned medium, containing parent chemical or metabolites, is then transferred to the cell-based VM7Luc Estrogen Receptor Transactivation Assay (ERTA) for 24 hours. A typical experimental design tests a 10-point concentration series (0.002 - 200 uM) for 8 compounds (96-well format)1 or 32 compounds (384-well format)2 in single technical replicate. AIME assay controls include trans-stilbene (bioactivated control) and ethylparaben (bioinactivated control). ERTA assay plate controls include 17-beta estradiol (positive control) and DMSO (solvent control). Experiments typically comprise a minimum of four experimental replicates (n=4).

Estrogen receptor (Homo sapiens), sequence (P03372 whole entry, looked up): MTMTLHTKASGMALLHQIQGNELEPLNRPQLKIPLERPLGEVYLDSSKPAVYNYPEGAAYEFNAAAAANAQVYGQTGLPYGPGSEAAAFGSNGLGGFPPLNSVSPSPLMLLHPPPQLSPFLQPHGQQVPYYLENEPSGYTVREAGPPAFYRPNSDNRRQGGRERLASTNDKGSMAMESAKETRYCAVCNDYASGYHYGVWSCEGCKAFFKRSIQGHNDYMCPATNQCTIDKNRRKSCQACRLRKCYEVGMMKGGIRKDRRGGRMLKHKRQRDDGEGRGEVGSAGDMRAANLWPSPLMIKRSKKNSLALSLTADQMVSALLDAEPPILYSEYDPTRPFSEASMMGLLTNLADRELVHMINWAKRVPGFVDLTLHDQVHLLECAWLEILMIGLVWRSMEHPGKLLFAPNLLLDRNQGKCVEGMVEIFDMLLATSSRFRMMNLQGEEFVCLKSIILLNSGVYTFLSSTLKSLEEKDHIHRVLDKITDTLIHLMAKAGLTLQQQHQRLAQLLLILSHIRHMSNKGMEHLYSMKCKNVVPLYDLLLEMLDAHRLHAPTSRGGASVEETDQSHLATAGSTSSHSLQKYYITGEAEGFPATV

Structure (SMILES) | outcome | AC50
CC1=NN(c2cc(S(=O)(=O)O)ccc2Cl)C(=O)C1N=Nc1ccccc1 (configuration not stated) | inactive | –
O=C1CCCC1 | inactive | –
OC1CCCC1 | inactive | –
C=C1C2CCC(C2)C1(C)C (configuration not stated) | inactive | –
O=c1cc(-c2ccccc2)oc2ccccc12 | inactive | –
CCOC(=O)CC | inactive | –
Cc1ccc(C(C)c2ccc(C)c(C)c2)cc1C | – | 0.000413 µM (active)
CCCCC(CC)CCC(CC(C)C)OS(=O)(=O)O (configuration not stated) | inactive | –
CCCCCCCCCCOS(=O)(=O)O | inactive | –
O=C(c1ccccc1)C1CCC1 | inactive | –
Oc1ccc(Cl)cc1Cc1cc(Cl)ccc1O | inactive | –
CC(=O)OC(C)C | inactive | –
CO[Si](OC)(OC)c1ccccc1 | inactive | –
O=C(C(Cl)Cl)N1CCOC12CCCCC2 | inactive | –
C=CC(=O)NC(C)(C)CS(=O)(=O)O | inactive | –
CCCCCCCC[N+](C)(CCCCCCCC)CCCCCCCC | inactive | –
NC(CO)(CO)CO | inactive | –
CCCCC/C=C\CCC=O | inactive | –
CCN(CCC#N)c1ccc(N=Nc2c(Cl)cc([N+](=O)[O-])cc2Cl)cc1 | inactive | –
O=C(C=Cc1ccccc1)OCc1ccccc1 | – | 22.9 µM (active)
c1ccc2c(c1)ccc1cc3c(ccc4ccccc43)cc12 | inactive | –
O=S1(=O)OC(c2ccc(O)cc2)(c2ccc(O)cc2)c2ccccc21 | inactive | –
CC=C1CC2C=CC1C2 (configuration not stated) | inactive | –
CN(C)c1ccc(C(=N)c2ccc(N(C)C)cc2)cc1 | inactive | –
CCCCCc1ccc(Cl)cc1 | inactive | –
O=S(=O)(O)c1ccccc1C=Cc1ccc(-c2ccc(C=Cc3ccccc3S(=O)(=O)O)cc2)cc1 | inactive | –
O=C1C(N(CO)C(=O)NCO)N(CO)C(=O)N1CO (configuration not stated) | inactive | –
